# Experimental data from ChEMBL document CHEMBL5724796, “Tm Shift (DSF) assay results for EUbOPEN Chemogenomics Library” (2024).
# Assays:
# Conditions in all cases: Compound concentration 20.0 uM
# [1] = target: Tyrosine-protein kinase ABL1 (Homo sapiens) (UniProt P00519)
# [2] = target: Bromodomain-containing protein 4 (Homo sapiens) (UniProt O60885)
# [3] = target: Cyclin-dependent kinase 2 (Homo sapiens) (UniProt P24941)
# [4] = target: Casein kinase I isoform delta (Homo sapiens) (UniProt P48730)
# [5] = target: Glycogen synthase kinase-3 beta (Homo sapiens) (UniProt P49841)
# [6] = target: Mitogen-activated protein kinase 1 (Homo sapiens) (UniProt P28482)
# [7] = target: T1, Aurora kinase A (Homo sapiens) (UniProt O14965)
# T1 sequence (whole entry): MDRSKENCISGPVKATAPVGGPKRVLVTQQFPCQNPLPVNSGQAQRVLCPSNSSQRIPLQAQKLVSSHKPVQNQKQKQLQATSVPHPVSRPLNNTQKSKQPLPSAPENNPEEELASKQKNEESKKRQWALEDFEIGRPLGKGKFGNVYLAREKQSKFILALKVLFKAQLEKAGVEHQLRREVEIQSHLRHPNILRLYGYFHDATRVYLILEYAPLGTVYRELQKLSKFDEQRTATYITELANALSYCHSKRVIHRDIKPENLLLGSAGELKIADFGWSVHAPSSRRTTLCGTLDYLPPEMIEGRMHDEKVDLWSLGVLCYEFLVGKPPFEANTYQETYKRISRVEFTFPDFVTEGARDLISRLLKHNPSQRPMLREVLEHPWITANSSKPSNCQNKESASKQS
# [8] = target: T2, Transcription intermediary factor 1-alpha (Homo sapiens) (UniProt O15164)
# T2 sequence (whole entry): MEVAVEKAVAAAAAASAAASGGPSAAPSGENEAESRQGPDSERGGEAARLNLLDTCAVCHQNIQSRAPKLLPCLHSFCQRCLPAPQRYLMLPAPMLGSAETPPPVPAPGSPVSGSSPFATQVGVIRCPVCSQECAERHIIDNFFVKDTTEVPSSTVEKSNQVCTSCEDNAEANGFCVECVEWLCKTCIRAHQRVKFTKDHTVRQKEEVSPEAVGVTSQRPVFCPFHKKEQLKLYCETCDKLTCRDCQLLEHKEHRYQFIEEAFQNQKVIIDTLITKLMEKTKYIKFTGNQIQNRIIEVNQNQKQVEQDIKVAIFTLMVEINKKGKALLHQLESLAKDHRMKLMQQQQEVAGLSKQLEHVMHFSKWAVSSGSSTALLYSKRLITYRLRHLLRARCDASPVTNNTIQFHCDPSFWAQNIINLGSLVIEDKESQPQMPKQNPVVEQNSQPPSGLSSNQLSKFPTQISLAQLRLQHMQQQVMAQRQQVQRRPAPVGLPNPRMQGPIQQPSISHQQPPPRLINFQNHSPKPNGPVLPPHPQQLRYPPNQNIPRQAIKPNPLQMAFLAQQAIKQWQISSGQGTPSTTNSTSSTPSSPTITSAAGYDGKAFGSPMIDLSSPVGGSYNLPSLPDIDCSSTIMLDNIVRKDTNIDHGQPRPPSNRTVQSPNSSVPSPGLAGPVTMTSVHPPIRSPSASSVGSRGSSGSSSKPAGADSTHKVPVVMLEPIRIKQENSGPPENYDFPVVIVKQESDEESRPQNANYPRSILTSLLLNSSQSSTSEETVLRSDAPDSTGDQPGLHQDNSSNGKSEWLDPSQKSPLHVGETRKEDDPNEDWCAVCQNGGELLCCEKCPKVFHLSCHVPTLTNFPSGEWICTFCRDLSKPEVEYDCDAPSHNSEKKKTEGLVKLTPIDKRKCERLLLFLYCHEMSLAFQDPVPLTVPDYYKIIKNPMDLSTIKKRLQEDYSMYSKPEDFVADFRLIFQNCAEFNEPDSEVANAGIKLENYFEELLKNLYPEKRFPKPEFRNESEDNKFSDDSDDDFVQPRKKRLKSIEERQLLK
# Sequence of Mitogen-activated protein kinase 1 (Homo sapiens) (P28482 whole entry): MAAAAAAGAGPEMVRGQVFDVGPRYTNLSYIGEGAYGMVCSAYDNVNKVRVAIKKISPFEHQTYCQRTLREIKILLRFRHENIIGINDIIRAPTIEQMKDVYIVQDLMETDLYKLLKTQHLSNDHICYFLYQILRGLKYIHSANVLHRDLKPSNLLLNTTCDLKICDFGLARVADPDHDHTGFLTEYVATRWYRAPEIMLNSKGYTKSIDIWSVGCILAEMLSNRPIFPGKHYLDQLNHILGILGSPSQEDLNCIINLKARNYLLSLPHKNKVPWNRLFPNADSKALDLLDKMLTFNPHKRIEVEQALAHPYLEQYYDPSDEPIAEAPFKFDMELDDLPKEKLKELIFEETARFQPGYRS
# Sequence of Glycogen synthase kinase-3 beta (Homo sapiens) (P49841 whole entry, looked up): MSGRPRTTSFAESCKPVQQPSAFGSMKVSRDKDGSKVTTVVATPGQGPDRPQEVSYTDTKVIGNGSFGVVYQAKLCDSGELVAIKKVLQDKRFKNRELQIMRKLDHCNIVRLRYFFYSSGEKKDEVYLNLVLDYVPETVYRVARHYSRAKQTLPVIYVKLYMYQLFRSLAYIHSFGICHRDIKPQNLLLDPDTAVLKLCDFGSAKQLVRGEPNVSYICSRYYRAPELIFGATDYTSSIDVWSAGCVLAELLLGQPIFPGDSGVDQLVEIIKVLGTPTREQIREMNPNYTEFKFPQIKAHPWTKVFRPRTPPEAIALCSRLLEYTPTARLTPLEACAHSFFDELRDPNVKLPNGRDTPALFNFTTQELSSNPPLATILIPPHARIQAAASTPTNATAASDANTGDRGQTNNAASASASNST
# Sequence of Tyrosine-protein kinase ABL1 (Homo sapiens) (P00519 whole entry): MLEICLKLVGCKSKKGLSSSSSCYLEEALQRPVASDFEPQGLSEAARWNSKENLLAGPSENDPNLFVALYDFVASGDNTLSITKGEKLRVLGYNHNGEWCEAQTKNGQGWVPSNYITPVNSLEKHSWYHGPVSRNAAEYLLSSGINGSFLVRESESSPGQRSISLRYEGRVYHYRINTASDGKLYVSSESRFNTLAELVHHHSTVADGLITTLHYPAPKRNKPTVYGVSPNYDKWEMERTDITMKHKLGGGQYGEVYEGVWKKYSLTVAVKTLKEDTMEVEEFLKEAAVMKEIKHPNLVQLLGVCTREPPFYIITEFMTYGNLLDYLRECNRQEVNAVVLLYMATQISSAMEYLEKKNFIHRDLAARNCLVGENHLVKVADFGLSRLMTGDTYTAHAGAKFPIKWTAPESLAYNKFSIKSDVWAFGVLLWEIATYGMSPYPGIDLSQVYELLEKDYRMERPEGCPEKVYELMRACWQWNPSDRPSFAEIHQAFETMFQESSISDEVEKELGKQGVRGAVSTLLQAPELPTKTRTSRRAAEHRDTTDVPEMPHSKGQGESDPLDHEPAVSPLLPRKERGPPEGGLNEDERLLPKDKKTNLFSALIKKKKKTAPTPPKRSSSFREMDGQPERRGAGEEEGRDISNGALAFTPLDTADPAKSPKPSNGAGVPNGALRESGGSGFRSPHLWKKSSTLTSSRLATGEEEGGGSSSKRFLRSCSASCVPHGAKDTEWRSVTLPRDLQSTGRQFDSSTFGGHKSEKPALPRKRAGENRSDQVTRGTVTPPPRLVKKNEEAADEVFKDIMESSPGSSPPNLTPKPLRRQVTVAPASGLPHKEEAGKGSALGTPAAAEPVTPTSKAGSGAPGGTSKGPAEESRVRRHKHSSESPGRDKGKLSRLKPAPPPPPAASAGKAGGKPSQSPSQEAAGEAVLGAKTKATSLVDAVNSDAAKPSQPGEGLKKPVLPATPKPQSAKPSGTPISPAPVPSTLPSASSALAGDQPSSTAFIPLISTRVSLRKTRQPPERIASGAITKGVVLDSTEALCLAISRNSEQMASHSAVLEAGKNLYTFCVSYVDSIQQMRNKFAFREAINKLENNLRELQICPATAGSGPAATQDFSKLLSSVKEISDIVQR
# Sequence of Casein kinase I isoform delta (Homo sapiens) (P48730 whole entry, looked up, canonical isoform): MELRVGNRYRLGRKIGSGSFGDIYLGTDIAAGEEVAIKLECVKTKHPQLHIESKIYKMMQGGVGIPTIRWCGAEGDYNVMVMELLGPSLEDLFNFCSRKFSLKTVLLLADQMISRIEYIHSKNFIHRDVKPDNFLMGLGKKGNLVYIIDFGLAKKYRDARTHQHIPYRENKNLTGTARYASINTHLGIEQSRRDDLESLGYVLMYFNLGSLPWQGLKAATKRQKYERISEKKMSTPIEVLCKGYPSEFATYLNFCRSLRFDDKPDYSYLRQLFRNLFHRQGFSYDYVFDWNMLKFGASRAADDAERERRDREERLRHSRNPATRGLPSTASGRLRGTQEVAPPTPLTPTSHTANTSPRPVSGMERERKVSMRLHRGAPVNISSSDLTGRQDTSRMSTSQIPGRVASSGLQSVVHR
Compound,ΔTm [1] [°C],ΔTm [2] [°C],ΔTm [3] [°C],ΔTm [4] [°C],ΔTm [5] [°C],ΔTm [6] [°C],ΔTm [7] [°C],ΔTm [8] [°C]
Cc1ncsc1-c1ccc(CNC(=O)[C@@H]2C[C@@H](O)CN2C(=O)[C@@H](NC(=O)COCCOCCOCCNC(=O)C[C@@H]2N=C(c3ccc(Cl)cc3)c3c(sc(C)c3C)-n3c(C)nnc32)C(C)(C)C)cc1,0.3,10,-1.76,0.94,0,0,0,0
CNC[C@@H](O)COc1ccc(Cl)c(-c2nc(-c3c(C)noc3C)c(C)c(N3CC4(CCN(C(=O)OC)CC4)C3)n2)c1,0.37,-2.53,0.32,0.05,-0.26,-2.08,0.12,0.65
Nc1ccccc1NC(=O)CCCCCC(=O)Nc1ccccc1,0.27,-2.09,0.5,0.04,-0.05,0.2,-0.94,-0.62
COc1ccc(CNc2nc(N3CCC[C@H]3CO)ncc2C(=O)NCc2ncccn2)cc1Cl,0.44,-1.19,-0.26,0.12,0.12,0.04,-1.84,-0.51
C[C@@H]1CN(c2nccc(Nc3ccc4c(c3)n(CCC(C)(C)O)c(=O)n4C)n2)C[C@H](C)C1(F)F,1.46,-1.76,3.21,-0.23,-0.32,-7.23,-2.03,-1.14
N[C@@H](CC(=O)Nc1ccc(Oc2cc(F)c(F)cc2Br)cc1)C(=O)O,0.75,-3.05,-0.04,0.11,-0.55,0.24,-2.19,0.54
O=C(CNC(=O)[C@H](COP(=O)(O)O)NC(=O)CCc1c[nH]c2ccccc12)NCCCCc1ccccc1,0.34,-3.51,0.72,-0.09,-0.2,0.17,-1.56,0.45
N#Cc1ccc(-c2c3n(c4cccnc24)CCN(C2CC2)C3=O)cc1F,0.62,-3.17,0.14,-0.26,1.8,0.04,-2.3,0.73
CNc1nccc(CN(CC2CCNCC2)S(=O)(=O)c2ccc(S(=O)(=O)N(Cc3ccc(Cl)cc3)C3CCCC3)cc2)n1,0.85,-3.15,0.06,0.31,0.43,0.57,-2.49,-0.52
CC(C)Nc1cc(-c2c[nH]c(C(=O)N[C@H](CO)c3cccc(Cl)c3)c2)c(Cl)cn1,1.43,6.89,8.63,0.57,14.2,-1.26,13.7,0.98
c1ccc(Cn2c(-c3ccc(OC[C@H](C4CCNCC4)n4c(-c5ccccc5)nc5ccccc54)cc3)nc3ccccc32)cc1,-1.84,-6.29,-1.5,-0.34,-3.92,0,0,-1.18
O=C(O)/C(S)=C/c1ccc(I)cc1,0.07,-3.45,-1.16,-0.16,-8.42,-1.42,0.99,-0.27
C=CC(=O)Nc1cccc(-c2c[nH]cc2CN(C)CCN)c1,0.53,-1.27,0.4,-0.04,-1.22,0.08,-0.37,-1.19
O=C1CCc2cc(OCCCCc3nnnn3C3CCCCC3)ccc2N1,0.01,-0.81,-0.24,-0.48,-0.04,0.01,-1.24,-0.24
Cc1c(CN2CCC(Nc3ncnc4sc(CC(F)(F)F)cc34)CC2)ccc2[nH]c(C#N)cc12,-0.58,0.25,-0.04,1.22,-1.43,-1.41,-7.15,0.71
CCC(NC(=O)C(CC(C)C)NC(=O)OCc1ccccc1)C(=O)C(=O)NCCCN1CCOCC1 (centres undefined),0.13,-2.44,-0.24,0.08,-1.31,-0.33,-0.93,-1.35
Cn1nc(C(C)(C)C)cc1C(=O)NC(Cc1cccc(Cl)c1)C(=O)NCC#N (centres undefined),0.37,-2.22,0.71,0.04,0.23,0.2,-1.33,0.74
CCCSc1nc(N[C@@H]2C[C@H]2c2ccc(F)c(F)c2)c2nnn([C@@H]3C[C@H](OCCO)[C@@H](O)[C@H]3O)c2n1,0.97,-3.15,-0.32,-0.02,-1.82,0.5,-2.27,0.03
O=C(N1CCCCC1c1ccccc1)n1cc(-c2ccc(-c3cccc(CO)c3)cc2)nn1 (centres undefined),-2.74,-2.31,-2.39,-10.5,-1.86,-9.96,-5.38,2.17
O=C(O)Cc1ccc(Cc2cc(-c3cccc(Cl)c3)nc(C(F)(F)F)c2)cc1,0.68,-4.37,1.64,-0.18,-1.53,0.39,-2.1,-0.93
Nc1ncnc2c1ncn2[C@@H]1O[C@H](C[C@@H](N)CC[C@H](N)C(=O)O)[C@@H](O)[C@H]1O,0.31,-2.03,-0.94,0.18,-1.05,-1.35,-1.45,-0.73
O=C(N(CCc1ccccc1)C1CCCCC1)n1ncc(-c2ccc(OC(F)(F)F)cc2)n1,-0.68,-2.75,0.18,0.03,-3.35,0.11,-1.75,0.14
O=C(Nc1ccccc1C(=O)O)c1cc(S(=O)(=O)c2ccccc2)ccc1Cl,0.57,-2.4,0.28,-0.33,0.26,0.08,-2.26,1.1
CN(C)CC(c1ccc(O)cc1)C1(O)CCCCC1 (centres undefined),0.19,-2.16,0.04,-0.35,-1.41,0.1,-1.27,0.3
CCCCCCNC(=O)n1cc(F)c(=O)[nH]c1=O,0.09,-1.76,-0.24,-0.3,-0.82,0.03,-1.98,0.05
Cc1nc2ccccn2c1C(=O)CN1CCN(c2ccc(F)cn2)CC1,-0.05,0.87,0.63,-0.29,-0.25,0.11,-1.47,0.7
O=C(NCCc1cc(C(=O)NO)no1)c1ccc(Cl)c(Cl)c1,1.11,-2.11,0.66,0.6,-1.05,0.3,-0.59,-0.96
CCN1C(C)(C)CC(Oc2ccc(C(=O)Nc3ccc(NC(=O)Nc4cc(C(C)(C)C)on4)cc3)nc2)CC1(C)C,1.14,-1.48,0.38,0.21,0.25,-3.48,0.68,-0.32
